What all share (test): DAPPL (digital affinity profiling via proximity ligation, sequencing); 10 mM Tris-HCl pH 7.5, 50 mM NaCl, 1 mM DTT, 4% glycerol, room temperature, 30 min; GST-TFs on glutathione beads, 16-mer random dsDNA library, 0.1% formaldehyde crosslink after washing; high values mean tight binding
What all share (details): protein: recombinant; tags: N-terminal GST; dsDNA, one strand shown

One assay deals with T1, FLI1 (Homo sapiens, UniProt Q01543 1-452).
T1 sequence: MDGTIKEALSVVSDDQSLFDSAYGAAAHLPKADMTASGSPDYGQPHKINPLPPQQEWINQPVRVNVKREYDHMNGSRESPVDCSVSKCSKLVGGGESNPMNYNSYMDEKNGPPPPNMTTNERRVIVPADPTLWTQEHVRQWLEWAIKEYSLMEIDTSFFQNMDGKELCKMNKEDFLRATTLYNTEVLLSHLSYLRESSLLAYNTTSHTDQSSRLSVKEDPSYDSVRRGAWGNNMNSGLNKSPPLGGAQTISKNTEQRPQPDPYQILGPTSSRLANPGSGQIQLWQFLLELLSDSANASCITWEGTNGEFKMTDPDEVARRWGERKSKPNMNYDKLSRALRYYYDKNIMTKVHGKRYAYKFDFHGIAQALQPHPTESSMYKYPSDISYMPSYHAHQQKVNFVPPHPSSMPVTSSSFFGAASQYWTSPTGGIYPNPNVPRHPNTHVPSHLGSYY
In outline:
(§1)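 Sequencing on an Illumina NextSeq500 followed washing, crosslinking with 0.1% formaldehyde, proximity ligation (BsaI/T4 ligase, 1 h, 37 °C) and PCR amplification of pools that had been incubated for 30 min at room temperature with 200 nmole of a random double-stranded 16-mer DNA library in Tris/NaCl/DTT/glycerol buffer. Each pool held DNA-barcoded human transcription factors, expressed in yeast as GST fusions and captured on glutathione beads, plus a tag-only sample. Binding signal is a hexamer's read frequency for a factor divided by its frequency in the tag-only sample.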

In a further assay the target is T2, ELK1 (Homo sapiens, UniProt P19419 1-428).
T2 sequence: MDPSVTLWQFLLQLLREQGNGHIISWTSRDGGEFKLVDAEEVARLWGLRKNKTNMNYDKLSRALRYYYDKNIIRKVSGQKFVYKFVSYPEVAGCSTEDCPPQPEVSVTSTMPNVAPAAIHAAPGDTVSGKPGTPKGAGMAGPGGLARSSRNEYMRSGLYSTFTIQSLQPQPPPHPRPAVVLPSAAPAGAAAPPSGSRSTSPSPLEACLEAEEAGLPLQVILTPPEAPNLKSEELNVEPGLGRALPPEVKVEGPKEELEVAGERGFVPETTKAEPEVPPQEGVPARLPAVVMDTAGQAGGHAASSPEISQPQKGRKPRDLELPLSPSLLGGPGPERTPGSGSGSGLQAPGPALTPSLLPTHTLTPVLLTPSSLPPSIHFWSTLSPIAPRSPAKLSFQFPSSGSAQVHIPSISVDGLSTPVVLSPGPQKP
In outline:
as §1

For the next assay, the target named is T3, ERG (Homo sapiens, UniProt P11308 1-479).
T3 sequence: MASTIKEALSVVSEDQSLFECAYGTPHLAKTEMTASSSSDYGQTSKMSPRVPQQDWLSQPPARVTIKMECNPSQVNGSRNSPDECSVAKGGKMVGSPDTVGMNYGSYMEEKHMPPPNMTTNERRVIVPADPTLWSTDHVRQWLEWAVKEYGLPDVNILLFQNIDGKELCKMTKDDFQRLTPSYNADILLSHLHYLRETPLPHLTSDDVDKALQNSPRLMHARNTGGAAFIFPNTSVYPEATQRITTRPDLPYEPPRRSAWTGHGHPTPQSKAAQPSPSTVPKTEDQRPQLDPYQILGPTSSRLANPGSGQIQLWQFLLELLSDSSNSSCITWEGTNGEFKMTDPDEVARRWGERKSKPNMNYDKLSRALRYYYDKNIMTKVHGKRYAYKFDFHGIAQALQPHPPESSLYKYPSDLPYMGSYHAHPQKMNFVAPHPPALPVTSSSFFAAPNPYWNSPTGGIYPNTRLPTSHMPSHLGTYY
In outline:
as §1

The target in a further assay is ELF1 (Homo sapiens, UniProt P32519 1-619). In outline:
as §1

A further assay has as its target T4, EHF (Homo sapiens, UniProt Q9NZC4 1-300).
T4 sequence: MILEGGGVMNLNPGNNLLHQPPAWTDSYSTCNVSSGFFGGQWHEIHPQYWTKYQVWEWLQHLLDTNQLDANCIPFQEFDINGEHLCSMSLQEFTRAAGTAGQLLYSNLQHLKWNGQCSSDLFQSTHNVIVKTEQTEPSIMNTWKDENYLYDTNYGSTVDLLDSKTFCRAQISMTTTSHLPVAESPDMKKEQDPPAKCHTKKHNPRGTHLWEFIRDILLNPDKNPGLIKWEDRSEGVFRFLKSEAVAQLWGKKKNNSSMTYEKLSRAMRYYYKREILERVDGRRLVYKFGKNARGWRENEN
In outline: as §1

In a further assay the target is SPI1 (Homo sapiens, UniProt P17947 1-270). In outline: as §1
A further assay has as its target SPIB (Homo sapiens, UniProt Q01892 1-262). In outline:
as §1

The target of another assay is T5, ELK3 (Homo sapiens, UniProt P41970 1-407).
T5 sequence: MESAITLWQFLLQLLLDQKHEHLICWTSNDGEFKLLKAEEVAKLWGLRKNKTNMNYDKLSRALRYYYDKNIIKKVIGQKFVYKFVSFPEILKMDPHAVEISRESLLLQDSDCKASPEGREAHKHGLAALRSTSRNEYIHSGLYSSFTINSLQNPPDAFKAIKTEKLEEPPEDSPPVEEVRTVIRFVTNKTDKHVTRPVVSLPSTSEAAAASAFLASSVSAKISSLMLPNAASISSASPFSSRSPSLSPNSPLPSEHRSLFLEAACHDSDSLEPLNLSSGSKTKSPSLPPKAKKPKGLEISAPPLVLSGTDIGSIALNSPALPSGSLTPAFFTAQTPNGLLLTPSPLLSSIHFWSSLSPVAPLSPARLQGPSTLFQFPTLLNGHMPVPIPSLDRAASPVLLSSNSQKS
In outline:
as §1

The next assay addresses T6, FEV (Homo sapiens, UniProt Q99581 1-238).
T6 sequence: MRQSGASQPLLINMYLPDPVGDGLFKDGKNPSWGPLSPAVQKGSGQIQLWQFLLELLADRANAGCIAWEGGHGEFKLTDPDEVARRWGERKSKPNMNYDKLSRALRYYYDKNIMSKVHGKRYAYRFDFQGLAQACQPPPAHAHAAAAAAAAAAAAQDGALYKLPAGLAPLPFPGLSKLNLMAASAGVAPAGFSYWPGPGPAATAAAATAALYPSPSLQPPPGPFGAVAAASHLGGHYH
In outline: as §1

Another assay addresses ETV5 (Homo sapiens, UniProt P41161 1-510). In outline:
as §1

The next assay addresses T7, SPIC (Homo sapiens, UniProt Q8N5J4 1-248).
T7 sequence: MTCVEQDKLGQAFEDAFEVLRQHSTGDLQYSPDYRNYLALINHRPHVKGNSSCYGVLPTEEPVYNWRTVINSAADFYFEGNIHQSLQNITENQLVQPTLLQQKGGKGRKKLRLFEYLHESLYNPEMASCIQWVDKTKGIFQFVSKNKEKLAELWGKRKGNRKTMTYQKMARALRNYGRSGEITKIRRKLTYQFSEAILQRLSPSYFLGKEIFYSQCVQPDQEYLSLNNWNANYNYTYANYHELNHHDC
In outline: as §1

A further assay addresses ELF4 (Homo sapiens, UniProt Q99607 1-663). In outline: as §1
Another assay deals with T8, ELK4 (Homo sapiens, UniProt P28324-2 1-405).
T8 sequence: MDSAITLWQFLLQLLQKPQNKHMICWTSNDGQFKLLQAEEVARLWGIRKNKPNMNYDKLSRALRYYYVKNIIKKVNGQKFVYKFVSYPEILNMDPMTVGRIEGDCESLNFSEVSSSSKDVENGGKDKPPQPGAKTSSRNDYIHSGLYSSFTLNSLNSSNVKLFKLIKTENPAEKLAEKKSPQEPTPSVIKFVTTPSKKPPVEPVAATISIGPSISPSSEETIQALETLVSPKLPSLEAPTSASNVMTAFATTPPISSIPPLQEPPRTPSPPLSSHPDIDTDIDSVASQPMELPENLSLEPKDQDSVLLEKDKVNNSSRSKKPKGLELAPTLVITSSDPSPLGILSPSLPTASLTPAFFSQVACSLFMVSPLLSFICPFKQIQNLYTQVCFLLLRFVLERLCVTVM
In outline:
as §1

In the next assay the target is T9, ETV2 (Homo sapiens, UniProt O00321 1-342).
T9 sequence: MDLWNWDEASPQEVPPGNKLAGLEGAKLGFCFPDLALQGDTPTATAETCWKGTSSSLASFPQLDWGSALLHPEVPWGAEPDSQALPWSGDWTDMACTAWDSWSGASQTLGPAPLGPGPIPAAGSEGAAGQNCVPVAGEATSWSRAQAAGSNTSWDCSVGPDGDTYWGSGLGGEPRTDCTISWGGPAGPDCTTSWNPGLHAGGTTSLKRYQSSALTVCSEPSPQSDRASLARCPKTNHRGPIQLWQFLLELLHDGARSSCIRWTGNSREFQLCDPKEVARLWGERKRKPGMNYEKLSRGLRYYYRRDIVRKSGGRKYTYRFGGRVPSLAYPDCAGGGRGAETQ
In outline: as §1

For another assay, the target named is T10, ELF3 (Homo sapiens, UniProt P78545 1-371).
T10 sequence: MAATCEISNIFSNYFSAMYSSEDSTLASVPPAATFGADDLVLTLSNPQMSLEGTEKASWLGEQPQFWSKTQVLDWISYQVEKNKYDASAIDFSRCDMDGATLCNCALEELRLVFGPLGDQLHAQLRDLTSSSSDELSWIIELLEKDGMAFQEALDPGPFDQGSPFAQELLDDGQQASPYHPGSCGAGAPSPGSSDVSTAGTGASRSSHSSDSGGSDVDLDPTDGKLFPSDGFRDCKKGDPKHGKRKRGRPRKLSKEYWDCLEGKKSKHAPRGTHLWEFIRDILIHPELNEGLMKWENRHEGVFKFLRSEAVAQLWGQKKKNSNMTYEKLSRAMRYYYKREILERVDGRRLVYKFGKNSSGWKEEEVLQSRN
In outline:
as §1

In another assay the target is ETV1 (Homo sapiens, UniProt P50549 1-477). In outline: as §1
ETV1, sequence (P50549 whole entry): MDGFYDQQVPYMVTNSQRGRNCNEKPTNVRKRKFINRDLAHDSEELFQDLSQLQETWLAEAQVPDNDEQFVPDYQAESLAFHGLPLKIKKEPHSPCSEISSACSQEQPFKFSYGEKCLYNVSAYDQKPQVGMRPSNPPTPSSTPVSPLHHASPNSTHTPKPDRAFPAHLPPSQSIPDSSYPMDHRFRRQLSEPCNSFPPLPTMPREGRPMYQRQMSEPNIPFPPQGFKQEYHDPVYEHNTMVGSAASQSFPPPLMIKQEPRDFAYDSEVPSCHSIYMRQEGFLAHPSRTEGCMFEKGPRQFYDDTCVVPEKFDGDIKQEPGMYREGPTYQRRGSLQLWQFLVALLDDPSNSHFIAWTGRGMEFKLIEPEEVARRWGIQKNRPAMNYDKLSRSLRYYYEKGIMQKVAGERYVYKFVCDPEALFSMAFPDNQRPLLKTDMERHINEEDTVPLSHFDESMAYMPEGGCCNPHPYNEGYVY

SPIB, sequence (Q01892 whole entry): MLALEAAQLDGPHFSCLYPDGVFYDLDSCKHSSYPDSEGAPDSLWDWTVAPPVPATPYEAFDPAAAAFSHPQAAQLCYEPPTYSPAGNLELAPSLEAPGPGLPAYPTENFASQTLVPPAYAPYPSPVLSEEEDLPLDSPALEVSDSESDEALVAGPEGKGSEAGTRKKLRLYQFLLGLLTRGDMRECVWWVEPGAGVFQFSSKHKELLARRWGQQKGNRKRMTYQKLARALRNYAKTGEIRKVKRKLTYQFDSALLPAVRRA
ELF1, sequence (P32519 whole entry): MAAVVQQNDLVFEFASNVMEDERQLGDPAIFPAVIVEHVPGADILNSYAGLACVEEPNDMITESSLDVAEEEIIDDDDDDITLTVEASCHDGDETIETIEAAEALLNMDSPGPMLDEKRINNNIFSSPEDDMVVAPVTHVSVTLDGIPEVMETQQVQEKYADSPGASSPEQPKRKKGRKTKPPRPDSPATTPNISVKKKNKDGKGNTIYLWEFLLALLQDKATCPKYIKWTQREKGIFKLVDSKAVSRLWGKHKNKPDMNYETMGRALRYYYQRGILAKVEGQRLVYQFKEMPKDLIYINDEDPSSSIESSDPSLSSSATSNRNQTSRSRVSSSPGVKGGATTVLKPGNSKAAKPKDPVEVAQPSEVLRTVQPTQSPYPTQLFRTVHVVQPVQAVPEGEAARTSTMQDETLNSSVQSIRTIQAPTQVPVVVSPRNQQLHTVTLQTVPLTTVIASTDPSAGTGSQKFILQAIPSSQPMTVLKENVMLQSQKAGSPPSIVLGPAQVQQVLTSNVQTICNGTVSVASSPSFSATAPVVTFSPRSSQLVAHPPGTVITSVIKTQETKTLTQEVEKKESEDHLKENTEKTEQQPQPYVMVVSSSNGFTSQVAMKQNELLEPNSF
ELF4, sequence (Q99607 whole entry): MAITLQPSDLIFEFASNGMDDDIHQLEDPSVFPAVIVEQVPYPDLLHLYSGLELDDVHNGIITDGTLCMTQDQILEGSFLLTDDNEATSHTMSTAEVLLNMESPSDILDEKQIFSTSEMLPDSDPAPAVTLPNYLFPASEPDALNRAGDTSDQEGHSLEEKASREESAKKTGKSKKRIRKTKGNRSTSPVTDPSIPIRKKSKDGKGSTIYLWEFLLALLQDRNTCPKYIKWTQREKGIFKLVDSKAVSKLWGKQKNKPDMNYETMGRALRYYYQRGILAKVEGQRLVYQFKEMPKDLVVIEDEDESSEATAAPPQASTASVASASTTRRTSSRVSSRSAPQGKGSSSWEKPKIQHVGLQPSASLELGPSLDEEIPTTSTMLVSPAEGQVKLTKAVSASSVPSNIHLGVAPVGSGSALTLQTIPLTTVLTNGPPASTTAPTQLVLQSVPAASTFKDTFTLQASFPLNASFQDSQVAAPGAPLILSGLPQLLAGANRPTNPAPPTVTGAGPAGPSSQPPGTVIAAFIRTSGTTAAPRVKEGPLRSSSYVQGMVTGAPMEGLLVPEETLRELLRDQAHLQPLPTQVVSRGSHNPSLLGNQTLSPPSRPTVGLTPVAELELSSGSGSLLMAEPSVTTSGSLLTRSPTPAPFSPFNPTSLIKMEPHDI
ETV5, sequence (P41161 whole entry): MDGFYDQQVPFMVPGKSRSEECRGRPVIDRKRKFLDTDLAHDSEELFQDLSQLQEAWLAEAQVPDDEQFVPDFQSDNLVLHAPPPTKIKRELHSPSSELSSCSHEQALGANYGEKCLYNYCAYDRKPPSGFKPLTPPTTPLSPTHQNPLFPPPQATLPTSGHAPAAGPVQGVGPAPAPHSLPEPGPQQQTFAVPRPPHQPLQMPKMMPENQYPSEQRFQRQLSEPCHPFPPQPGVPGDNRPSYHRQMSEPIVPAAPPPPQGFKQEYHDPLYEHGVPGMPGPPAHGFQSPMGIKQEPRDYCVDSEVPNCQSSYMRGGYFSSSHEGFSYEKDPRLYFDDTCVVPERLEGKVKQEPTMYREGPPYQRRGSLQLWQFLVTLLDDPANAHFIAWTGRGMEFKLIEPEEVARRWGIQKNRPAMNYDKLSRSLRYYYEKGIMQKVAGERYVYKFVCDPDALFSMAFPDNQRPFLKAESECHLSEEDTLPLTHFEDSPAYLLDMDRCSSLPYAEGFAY

As to GTCCAT, the binding signal with FLI1 was 1.22 fold enrichment (6-mer frequency, TF over GST control); with ELK1 it was 1.07 fold enrichment (6-mer frequency, TF over GST control); with ERG, 1.14 fold enrichment (6-mer frequency, TF over GST control); with ELF1, 1.1 fold enrichment (6-mer frequency, TF over GST control); in the assay with EHF, 1.13 fold enrichment (6-mer frequency, TF over GST control); with SPI1 it was 1.08 fold enrichment (6-mer frequency, TF over GST control). Moreover, the binding signal was 1.07 fold enrichment (6-mer frequency, TF over GST control) with SPIB; 1.2 fold enrichment (6-mer frequency, TF over GST control) with ELK3; 1.03 fold enrichment (6-mer frequency, TF over GST control) with FEV; 1.17 fold enrichment (6-mer frequency, TF over GST control) in the assay with ETV5; 1.17 fold enrichment (6-mer frequency, TF over GST control) in the assay with SPIC; 1.1 fold enrichment (6-mer frequency, TF over GST control) with ELF4. Further, the binding signal was 1.18 fold enrichment (6-mer frequency, TF over GST control) with ELK4; 1.04 fold enrichment (6-mer frequency, TF over GST control) with ETV2; 1.11 fold enrichment (6-mer frequency, TF over GST control) with ELF3; 1.18 fold enrichment (6-mer frequency, TF over GST control) with ETV1.

Source of the values: paper PMC7862700, “An all-to-all approach to the identification of sequence-specific readers for epigenetic DNA modifications on cytosine”.
